# Compounds with a hit are over-represented: about 11% of the library has one in this group of screens.
# ALDH1A1 inh-1 – qHTS Assay for Inhibitors of Aldehyde Dehydrogenase 1 (ALDH1A1); Potency, µM (doses to about 75.3 µM), without a hit: at the highest dose activity, negative = inhibition, hits mostly inhibitors; Purified ALDH1A1, NADH fluorescence, propionaldehyde substrate; actives 7.3% (n = 220,000); AID 1030, 2008; Aldehyde dehydrogenase 1A1 (Homo sapiens), P00352;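 also: potency is read from the fitted curve at half-maximal effect; plate controls were no enzyme wells and a reference inhibitor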
# IMPase inh – qHTS Assay for Identifying the Cell-Membrane Permeable IMPase Inhibitors. Inositol monophosphatase 1 (Rattus norvegicus), P97697. 120,000 tested, under 10 active. inhibition (IP1 accumulation), % at 46.1 µM. CHO-M1 cells, IP1 accumulation, HTRF TR-FRET ratio; active = well fitted curve in the direction sought with a large enough effect in the signal ratio, not every such curve was filed as active; inconclusive = small, poorly fitted or top-dose-only effect, or a change in a side signal; inactive = no such curve, though single readings can be large or run the other way; the % refers to the signal ratio;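 also: cells stimulated with carbachol in lithium chloride buffer; plate controls were DMSO basal wells for no effect and reference inhibitor wells for full effect; higher means more IMPase inhibition seen as more IP1 and lower FRET ratio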
# Target sequence (P97697 whole entry, looked up): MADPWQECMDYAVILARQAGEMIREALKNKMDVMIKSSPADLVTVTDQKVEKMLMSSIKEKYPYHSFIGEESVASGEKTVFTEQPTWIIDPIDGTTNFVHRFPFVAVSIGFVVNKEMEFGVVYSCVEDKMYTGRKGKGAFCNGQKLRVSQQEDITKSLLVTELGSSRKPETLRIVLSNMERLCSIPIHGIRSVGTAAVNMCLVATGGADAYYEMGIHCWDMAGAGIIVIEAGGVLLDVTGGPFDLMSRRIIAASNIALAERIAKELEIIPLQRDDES
#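 CHO-M1, 2000 cells/well, cultured 16–30 h; cpd up to 46 uM; carbachol (50 uM solution, stimulation buffer w/ 50 mM LiCl, pH 7.4), 30 min 37C; IP-One TR-FRET, 10 min RT; Ex 320/Em 665, 620; Hill-fit AC50.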
# 12-hLO inh – qHTS Assay for Inhibitors of 12-hLO (12-human lipoxygenase); actives 0.12% (n = 150,000); purified 12-hLO, xylenol orange hydroperoxide absorbance; Potency, µM (highest dose often 57.1 µM), for inactives: at the highest dose activity change, negative = inhibition, usual class: inhibitors; active = well fitted curve in the direction sought with a large enough effect; inconclusive = small, poorly fitted or top-dose-only effect, or another doubt; inactive = no such curve, though single readings can be large; an effect the other way counts as inactive or inconclusive; also: potency is read from the fitted curve at half-maximal effect; % is scaled to controls: 0 for no effect and ±100 for the full control effect; nearly all actives have a fitted effect of over 55% in size
#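 Purified human 12hLO (150 nM), preincubated 15 min with compound, then 40 uM arachidonic acid for 30 min, room temperature, Hepes pH 7.0 with 0.01% Triton X-100. Hydroperoxide detected by ferrous iron/xylenol orange; 573/405 nm absorbance ratio gives reaction progress.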
# HPGD inh – qHTS Assay for Inhibitors of HPGD (15-Hydroxyprostaglandin Dehydrogenase). 15-hydroxyprostaglandin dehydrogenase [NAD(+)] (Homo sapiens), P15428. purified HPGD, NADH fluorescence kinetic, PGE2 substrate. Potency, µM, for inactives: at the highest dose activity change, negative = inhibition, most hits filed as inhibitors. actives 4.3% (n = 150,000). AID 894, 2007; also: potency is read from the fitted curve at half-maximal effect; % is scaled to controls: 0 for no effect and ±100 for the full control effect
# Target sequence (P15428 whole entry, looked up): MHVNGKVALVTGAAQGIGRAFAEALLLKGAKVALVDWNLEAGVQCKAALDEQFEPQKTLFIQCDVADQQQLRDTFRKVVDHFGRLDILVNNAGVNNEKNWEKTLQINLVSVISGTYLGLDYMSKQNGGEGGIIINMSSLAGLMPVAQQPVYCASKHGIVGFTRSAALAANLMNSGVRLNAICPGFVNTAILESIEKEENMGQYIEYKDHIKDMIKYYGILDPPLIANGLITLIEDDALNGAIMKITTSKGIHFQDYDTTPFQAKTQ
#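 NADH formation kinetics: reaction with 30 uM PGE2 and 1 mM NAD+ (final), 20 nM enzyme, Tris-HCl pH 8 with Tween 20, after 15 min compound preincubation at room temperature. Fluorescence change, last versus first of five reads.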
# IMPase Li cell – qHTS Assay for Identifying the Cell-Membrane Permeable IMPase Inhibitors: Potentiation with Lithium; CHO-M1 cells, IP1 TR-FRET (IP-One), carbachol + lithium; actives 0.35% (n = 210,000); AID 1457, 2008; Potency, µM (series often up to 59.4 µM), for the others: top-dose activity, negative = IMPase inhibition, actives largely listed as inhibitors; active = well fitted curve in the direction sought with a large enough effect; inconclusive = small, poorly fitted or top-dose-only effect, or another doubt; inactive = no such curve, though single readings can be large; an effect the other way counts as inactive or inconclusive;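 also: IP1 builds up when IMPase is blocked and the TR-FRET signal falls; potency is read from the fitted curve at half-maximal effect; plate controls were basal vehicle for no effect and high inhibitor control for full effect; nearly all actives have a fitted effect of over 50% in size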
#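 Lithium-sensitised IP1 accumulation assay; M1-expressing CHO cells treated 30 min at 37C with compound. Competitive antibody detection by time-resolved FRET followed a 10 min room-temperature lysis step.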
# PNC assembly inh – High Content Assay for Compounds that inhibit the Assembly of the Perinucleolar Compartment | activity change (PNC), negative = inhibition, % at 10 µM | PC3M PTB-GFP, PNC prevalence imaging, 16 h; active compounds read low | actives 3.1% (n = 140,000);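 active = readout at or below -70, meaning at least 70% loss of cells showing the perinucleolar compartment, a nuclear body marking cancer cells; inconclusive = readout between -30 and a set limit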;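 also: plate controls were DMSO wells for no effect and camptothecin positive control wells for full effect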
#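 Read-out is percentage of cells bearing a perinucleolar compartment, from automated 20x imaging of fixed, Hoechst-stained PC3M PTB-GFP cells. Cells were seeded 4 h, then exposed 16 h to compound (23 nl of library stock) in duplicate plates.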
# ALDH1A1 inh-2 – Inhibitors of Aldehyde Dehydrogenase 1 (ALDH1A1): Followup Confirmation and Counterscreen; shares compounds with ALDH1A1 inh-1; purified ALDH1A1, NADH fluorescence, propionaldehyde/NAD+; Potency, µM (top dose mostly 57.1 µM), for inactives: at the top dose activity change, negative = inhibition, hits mostly inhibitors; actives 90% (n = 90); calls by dose curve
# Starred values were filed as active, the others as inactive; u = inconclusive; x = no result shown; [ ] = another dose, or the depositor's remark. Unless noted, calls follow the shape of the dose curve; as a rule, active = well fitted inhibition curve with a large enough effect (not every such curve was filed as active); inconclusive = small, poorly fitted or top-dose-only effect, or another doubt; inactive = no such curve, though single readings can be large or run the other way.
SMILES,ALDH1A1 inh-1,IMPase inh,12-hLO inh,HPGD inh,IMPase Li cell,PNC assembly inh,ALDH1A1 inh-2
Cc1cccc2c1N(CCCOc1ccccc1)C(=O)C2=O,0.035µM*,8,-21%,28µM*,-1%[38.3 µM],26,0.045µM*
O=C1c2ccccc2C(Nc2ccc(F)c(Cl)c2)N1Cc1ccco1 (centres undefined),u,4,-10%,u,16%,4,x
CO/N=C(\C(=O)NC1C(=O)N2C(C(=O)OCOC(=O)C(C)(C)C)=C(/C=C\c3scnc3C)CSC12)c1csc(N)n1 (centres undefined),0.35µM*,x,-5%,u,-19%,x,0.79µM*
O=C(COC(=O)c1ccccc1Nc1ccc(SC(F)F)cc1)NC1CC1,-7%,x,-3%,u,2%,-27,x
COc1cc2c(cc1O)CCC1C2CC[C@]2(C)[C@@H](O)CC[C@@H]12 (some centres undefined),-2%,x,x,-10%,3%,x,x
Brc1ccc(/C=N/Nc2ncnc3c2cnn3Cc2ccccc2)cc1,2%,5,10%,u,7%[38.3 µM],-15,x
COc1ccc(OC)c(-n2nnnc2SCC(=O)Nc2nc(C)c(C)s2)c1,u,-1,0%,-14%,u,7,1.8µM*
COc1ccc(N=C2CCCN2CC(N)=O)cc1,-2%,1,-3%,2%,-21%[38.3 µM],-3,x
Cn1c(=O)c2c(nc(CN3CCC(C(N)=O)CC3)n2Cc2c(F)cccc2Cl)n(C)c1=O,u,13,1%,-3%,5%[38.3 µM],54,x
O=C(CCNc1ccccc1)c1ccc2c(c1)OCO2,0.89µM*,11,-5%,-18%,17%[38.3 µM],-1,2.2µM*
COc1ccc(C(=O)CCNc2ccc3c(c2)OCCO3)cc1,0.32µM*,x,x,x,11%,x,4µM*
COc1ccc(-n2c(Cc3cccs3)nnc2SCC(=O)Nc2ccc3c(c2)OCCO3)cc1,2µM*,4,-3%,-2%,0%[38.3 µM],9,0.56µM*
Cc1cc(C)c(NC(=O)C[C@H](CC(=O)O)c2cccc3ccccc23)c(C(=O)N2CCC3(CCCC3)CC2)c1,-8%,-1,-5%,10%,11%,x,x
O=C(O)CCCCCNC(=O)c1ccc(Br)cc1,-1%,-1,-1%,-4%,-3%[38.3 µM],20,x
CC(C)N(C(=O)CN1C(=O)C(=O)c2ccccc21)c1ccccc1,0.028µM*,x,x,x,8%,x,0.035µM*
COC(=O)C1(C(=O)OC)C[C@H]2CON=C2[C@H]1c1ccccc1,3%,x,1%,-9%,9%,x,x
COC(=O)[C@@H]1C[C@H]1[C@@H](N)c1ccccc1,0%,x,-3%,-4%,2%,x,x
Cc1ccc(Nc2c(-c3ccc(C)s3)nc3ncccn23)cc1,x,-7,x,x,x,x,x
O=C1C=CC(=O)C2=C1C1c3ccccc3C2c2ccccc21,0.71µM*,x,u,1.1µM*,15%,x,0.56µM*
O=C(CSc1nnnn1-c1ccccc1Cl)Nc1ccc2c(c1)OCCO2,0.22µM*,u,-8%,-6%,31%[38.3 µM],-15,0.25µM*
C[C@H]1CC2[C@@H]3CCC4=CC(=O)C=C[C@]4(C)[C@@]3(F)[C@@H](O)C[C@]2(C)[C@@]1(O)C(=O)CO (some centres undefined),-2%,x,x,-10%,-2%,x,x
COC(=O)c1ccsc1NC(=O)CSc1nnnn1-c1ccccc1SC,0.13µM*,7,-1%,-25%,0%[38.3 µM],25,0.32µM*
CS(=O)(=O)c1ccc(Cn2c3c(c4cc(F)cc(F)c42)CCC[C@H]3CC(=O)O)cc1,0.11µM*,-3,-11%,34%,12%,x,0.35µM*
C[N+](C)(C)CCC(=O)c1cccc2ccccc12,0.071µM*,5,-24%,14µM*,24%,x,0.035µM*
O=C(CC1(O)C(=O)N(Cc2ccccc2)c2ccccc21)c1ccncc1 (centres undefined),0.071µM*,-7,0%,-20%,20%[38.3 µM],6,0.25µM*
O=C(Cc1ccccc1I)Nc1ccccc1,4%,x,-1%,-16%,-2%,x,x
COc1ccc(CCCO[C@@H](Cn2ccnc2)c2ccc(OC)cc2)cc1,u,11,-10%,-28%,23%,x,x
COc1ccc(NC(=O)/C(=C/c2ccc3c(c2)OCO3)NC(C)=O)cc1,4%,x,-3%,-19%,1%,-28,x

# Screens deposited in PubChem BioAssay by National Center for Advancing Translational Sciences (NCATS).
